This passage reports activation, Potency and activity change, negative = inhibition results from PubChem BioAssay (NCATS).

Inconclusive results are not listed. Values without a mark were called inactive. Calls of active or inactive are those of the source. Calls follow the shape of the dose curve; as a rule, active = well fitted curve in the direction sought with a large enough effect; inconclusive = small, poorly fitted or top-dose-only effect, or another doubt; inactive = no such curve, though single readings can be large; an effect the other way counts as inactive or inconclusive.

Experiment [1] concerns the target Cellular tumor antigen p53 (Homo sapiens) (UniProt P04637). Briefly: Primary qHTS for small molecule compounds that upregulate eGFP-tagged delta133p53alpha (in N-terminal) cells. (AID 2060322). Also: nearly all actives have a fitted effect of over 75% in size. Also: potency is read from the fitted curve at half-maximal effect.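 As to activation: series mostly up to about 56 µM; 0% = DMSO vehicle and 100% = reference activator.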 The settings on record: NCI-H358 eGFP-delta133p53alpha fluorescence, 24 h; activation: hits give high values. An outline of the steps:
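NCI-H358 cells pre-induced 24 h with 10 ng/ml doxycycline to express N-terminal eGFP-delta133p53alpha, then dosed 24 h at 37C without doxycycline; fixed, Hoechst-stained, GFP intensity by laser scanning cytometry, normalized to DMSO (0%) and 57.5 uM 5-azacytidine (100%).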
For orientation: Quantitative high-throughput screening tests each substance at several concentrations.

The target of experiment [2] is Aldehyde dehydrogenase, mitochondrial (Homo sapiens) (UniProt P05091). Briefly: qHTS for Inhibitors of the Aldehyde Dehydrogenase Family (ALDH2) Primary screen (AID 2061308).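 Also: plate controls were vehicle for no effect and reference inhibitor for full effect; nearly all actives have a fitted effect of over 55% in size.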
In experiment [3] the target is Retinaldehyde dehydrogenase 3 (Homo sapiens) (UniProt P47895). Briefly: qHTS for Inhibitors of the Aldehyde Dehydrogenase Family (ALDH1A3) Primary screen (AID 2061315).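 Also: plate controls were DMSO vehicle for no effect and reference inhibitor for full effect.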

Sequence of Cellular tumor antigen p53 (Homo sapiens) (P04637 whole entry, looked up): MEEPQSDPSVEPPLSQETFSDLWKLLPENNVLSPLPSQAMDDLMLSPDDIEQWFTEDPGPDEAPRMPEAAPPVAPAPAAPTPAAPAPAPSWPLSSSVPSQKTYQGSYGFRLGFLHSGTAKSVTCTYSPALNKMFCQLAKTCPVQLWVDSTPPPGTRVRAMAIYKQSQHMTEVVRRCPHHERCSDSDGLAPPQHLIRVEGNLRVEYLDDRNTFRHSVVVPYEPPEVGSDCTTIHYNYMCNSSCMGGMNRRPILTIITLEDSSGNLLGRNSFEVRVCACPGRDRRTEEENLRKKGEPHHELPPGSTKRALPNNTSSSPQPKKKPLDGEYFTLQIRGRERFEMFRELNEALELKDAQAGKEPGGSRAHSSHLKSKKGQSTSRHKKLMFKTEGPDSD

As to `CC(=O)c1c(O)cc2c(c1C)C(=O)CC(O)C2` (stereo not drawn), the activation in experiment [1] is -14.5%. The Potency result in experiment [2] and in experiment [3] was “inactive” in each case.
With `Cc1ccc(F)cc1C(=O)Nc1ccc(C(=O)N2Cc3cccn3Cc3ccccc32)c(Cl)c1`, the activation in experiment [1] is 1.67%. The Potency entry in experiment [2] and in experiment [3] was “inactive” in each case.
With `O=C(O)Cc1cccc(-c2cc(CCCCCCc3ccc(O[C@H]4O[C@H](CO)[C@@H](O)[C@H](O)[C@@H]4O)c(-c4cccc(CC(=O)O)c4)c3)ccc2O[C@H]2O[C@H](CO)[C@@H](O)[C@H](O)[C@@H]2O)c1`, the activation in experiment [1] was 4.33%. In addition, the figures for the activity change, negative = inhibition in experiment [2] and in experiment [3] were -4.79% [at 0.464 µM] and -13.7% [at 0.464 µM], respectively.
As for `COc1ccc2c(c1)C(C(=O)N(Cc1ccc(N(C)C)cc1)c1ccc(C(C)C)cc1)CCC2` (stereo not drawn), in experiment [1], the activation is 1%. The Potency entry in experiment [2] and in experiment [3] was “inactive” throughout.
For `C=C(C)C(O)COc1ccc(CC(=O)O)cc1` (stereo not drawn), the activation in experiment [1] is 8.93%. Further, the Potency result in experiment [2] and in experiment [3] was “inactive” each time.
As to `C[C@@H]1O[C@@H](O[C@H]2[C@@H]3C=CO[C@@H](O[C@@H]4O[C@H](CO)[C@@H](O)[C@H](O)[C@H]4O)[C@@H]3[C@@]3(CO)O[C@@H]23)[C@H](O)[C@H](O)[C@H]1OC(=O)/C=C/c1ccc(O)cc1`, the activation in experiment [1] is -25.2%. For the same compound, the Potency result in experiment [2] and in experiment [3] was “inactive” in each case.
Consider `C[N+]1(C)[C@@H]2C[C@@H](OC(=O)C(O)(c3cccs3)c3cccs3)C[C@H]1[C@@H]1O[C@@H]12`, for which, in experiment [1], the activation is 8.63%. Besides, the Potency result in experiment [2] and in experiment [3] was “inactive” each time.
Take `CCC(CC)(NC(=O)C(C)C)C(=O)N[C@@H](CCCN=C(N)N)C(=O)NC1(C(=O)NC(c2ccc(F)cc2)c2ccc(F)cc2)CCCC1`: the activation in experiment [1] was -15.7%. The Potency entry in experiment [2] and in experiment [3] was “inactive” throughout.
Take `COC(=O)C1=CO[C@@H](O)C2C(CO)=CCC12` (stereo partly drawn): in experiment [1], the activation was 23%. The Potency result in experiment [2] and in experiment [3] was “inactive” each time.
Take `CC(C)C1(O)C=C2C(=O)CC3C(C)(C(=O)O)CCCC3(C)C2CC1` (stereo not drawn): the activation in experiment [1] was -12.2%. Also, the Potency entry in experiment [2] and in experiment [3] was “inactive” throughout.
For `Nc1nc2c(ncn2CCC(CO)CO)c(=O)[nH]1`, in experiment [1], the activation was -5.36%. Also, the Potency result in experiment [2] and in experiment [3] was “inactive” each time.
`CC(C)NCCCn1c(Sc2cc3c(cc2I)OCO3)nc2c(N)ncnc21`: in experiment [1], the activation is 10%. The Potency entry in experiment [2] and in experiment [3] was “inactive” throughout.
Regarding `COc1ccc(C2(O)c3ccccc3NC(=O)C2O)cc1` (stereo not drawn), in experiment [1], the activation was -3.82%. In addition, the Potency entry in experiment [2] and in experiment [3] was “inactive” in each case.
Turning to `O=C(C1=CCN2c3c(cccc31)OC[C@H]2CN1CCOCC1)c1cccc2ccccc12`, the activation in experiment [1] is 27.7%. The Potency result in experiment [2] and in experiment [3] was “inactive” in each case.
For `Cc1ccc2c(Nc3ccc(Cl)cc3)nccc2c1Nc1ncccc1-c1ncnc2nc[nH]c12`, the Potency in experiment [1] was 9.53 µM (active). Besides, the Potency result in experiment [2] and in experiment [3] was “inactive” throughout.
As for `CS/C=C/C(=O)O[C@@H]1CCC2=CC(=O)C(=C(C)C)C[C@]2(C)[C@H]1C`, the activation in experiment [1] is -1.79%. For the same compound, the Potency entry in experiment [2] and in experiment [3] was “inactive” each time.
With `C[C@@H]1O[C@@H](O[C@H]2[C@H](O[C@H]3[C@H](O[C@H]4CC[C@@]5(C)C(CC[C@]6(C)C5CC=C5[C@@H]7CC(C)(C)CC[C@]7(C(=O)O[C@@H]7O[C@H](CO)[C@@H](O[C@@H]8O[C@@H](C)[C@H](O)[C@@H](O)[C@H]8O)[C@H](O)[C@H]7O)CC[C@]56C)C4(C)C)OC[C@H](O)[C@@H]3O)O[C@H](CO)[C@@H](O)[C@@H]2O)[C@H](O)[C@H](O)[C@H]1O` (stereo partly drawn), in experiment [1], the activation is 7.14%. Also, the activity change, negative = inhibition in experiment [2] is 3.25% [at 11.2 µM]; in experiment [3] it was -3.58% [at 11.2 µM].
For `CCCCCCCCC(=O)N[C@H](CN1CCCC1)[C@H](O)c1ccc2c(c1)OCCO2`, in experiment [1], the activation was -1%. In addition, the Potency result in experiment [2] and in experiment [3] was “inactive” in each case.
As for `C[C@]1(OC(=O)/C=C/c2ccccc2)C[C@@H](O)[C@]2(O)C=CO[C@@H](O[C@@H]3O[C@H](CO)[C@@H](O)[C@H](O)[C@H]3O)[C@@H]21`, the activation in experiment [1] is -8.93%. The Potency result in experiment [2] and in experiment [3] was “inactive” throughout.
Turning to `C=C(CCO)C(=O)OCC1OCC(OC(=O)C(=C)CCO[C@@H]2O[C@H](CO)[C@@H](O)[C@H](O)[C@H]2O)C(O)C1O` (stereo partly drawn), in experiment [1], the activation was -8.4%. Moreover, the Potency result in experiment [2] and in experiment [3] was “inactive” each time.
On to `CC1=C(C(=O)O)/C(=C\CO[C@@H]2O[C@H](CO)[C@@H](O)[C@H](O)[C@H]2O)C(OC(=O)/C=C/c2ccc(O)cc2)C1` (stereo partly drawn), for which the activation in experiment [1] is -3.82%. Moreover, the Potency entry in experiment [2] and in experiment [3] was “inactive” each time.
